# The list is not random: actives were taken first. Their share in the collection is about 13%.
# Pf growth 96h: Primary qHTS for delayed death inhibitors of the malarial parasite plastid, 96 hour incubation; P. falciparum luciferase reporter growth, 96 h; AID 504834, 2011; Potency, µM (highest dose often 28.7 µM), inactives show at the top dose activity change, negative = inhibition, most hits filed as inhibitors; hit rate 6.9% among 320,000; also: potency is read from the fitted curve at half-maximal effect
#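 Cell-based qHTS: luciferase-tagged P. falciparum in erythrocytes (2% hematocrit, 0.05% parasitemia final) incubated with compounds for 96 hours, 37 C, 5% CO2; luciferase detection reagent then added and luminescence measured.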
# HCMV antiviral: qHTS Assay for inhibitors of the human cytomegalovirus (HCMV); activity change, negative = inhibition, % at 57.5 µM; hit rate 4.5% among 410,000; HFF cells, HCMV-luciferase reporter, 72 h; hits give low values; in the data active = activity change below about -60%; inconclusive = no clear call, values can overlap the other calls; inactive = above about -39%
#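 Two compound doses tested in HFFs infected with HCMV-luciferase, MOI 1 PFU/cell, 72 h at 37C. Lysate luminescence read with OneGlo; data normalized against buffer-only and 10uM Salinomycin inhibitor controls.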
# Pf growth 48h: Primary qHTS for delayed death inhibitors of the malarial parasite plastid, 48 hour incubation; P. falciparum luciferase growth in erythrocytes, 48 h; hit rate 5.9% among 310,000; Potency, µM (doses to about 28.7 µM), inactives show at the highest dose activity change, negative = inhibition, usual class: inhibitors; also: potency is read from the fitted curve at half-maximal effect
#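 Cell-based growth assay: transgenic P. falciparum expressing firefly luciferase, cultured in red cells within RPMI 1640 containing 0.5% w/v Albumax, 24 mM bicarbonate and gentamycin. A drop in luciferase activity indicates inhibition.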
# HCV inh: qHTS Assay for Inhibitors of Hepatitis C Virus (HCV). Huh7.5.1 HCVcc-Cre infection, luciferase reporter, 44 h. Potency, µM (doses to about 41.8 µM), for inactives: at the highest dose activity change, negative = inhibition, hits mostly inhibitors. hit rate 3.4% among 340,000. AID 651820, 2012; also: potency is read from the fitted curve at half-maximal effect
#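 Luciferase read-out (15 sec integration) after a 15 min room-temperature substrate step quantifies HCVcc-Cre infection. Cells, 1,000 per well, had compound added 4 h post-plating, then virus at ~0.5 moi, and were cultured 44 h.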
# The depositor's hits bear a star; u = inconclusive; x = no result shown; [ ] = another dose, or the depositor's remark. Unless noted, calls follow the shape of the dose curve; as a rule, active = well fitted inhibition curve with a large enough effect; inconclusive = small, poorly fitted or top-dose-only effect, or another doubt; inactive = no such curve, though single readings can be large or run the other way. % is scaled to controls: 0 for no effect and ±100 for the full control effect.
SMILES,Pf growth 96h,HCMV antiviral,Pf growth 48h,HCV inh
C[C@@]12C(=O)Nc3ccc(Br)cc3C(=O)N1[C@H]1c3cc(Br)ccc3OC[C@@H]1[C@@H]2c1ccccc1,3.3µM*,u,3.3µM*,u
Cc1cccc(N(CC(=O)Nc2ccccc2-c2ccccc2)S(=O)(=O)c2ccccc2)c1C,8%,-61*,8.3µM*,u
Cc1cc(C)n(C(C)CC(=O)Nc2ccc(C)c(F)c2)n1 (configuration not stated),x,-18,x,x
Cn1c(SCCCC(=O)c2ccccc2)nnc1-c1ccncc1,-1%,36,-17%,8%
O=C(NC(c1cccnc1)C(F)(F)F)c1cc(COc2ccc3c(c2)CCCC3)on1 (configuration not stated),8%,-82*,u,4.5µM*
COc1cccc(N(Cc2nnc3n2CCCCC3)C(=O)Nc2cccc(Cl)c2)c1,x,9,x,x
CC1CCN(c2nn3c(=O)c(C(=O)NCCc4ccccc4)cnc3s2)CC1,x,4,x,x
CCOc1cc(Cn2c(-c3ccc(O)c(OCC)c3)nc3ccccc32)ccc1O,x,-8,x,x
Cc1ccc(N(Cc2cccs2)C(=O)C(C)Oc2ccc(Cl)c(C)c2)cc1 (configuration not stated),x,-23,x,x
CCN(c1ccc(C)cc1C)S(=O)(=O)c1nnc(NC(=O)c2ccccc2OC)s1,x,-17,x,x
COc1ccc2c(c1OC)c(=O)n1c3ccc(OC(C)C(=O)NCCN4CCOCC4)cc3c3ccnc2c31 (configuration not stated),3.7µM*,-3,u,u
COc1ccc(/C=N/NC(=O)CNC(=O)COc2ccccc2)cc1,-21%,-20,-5%,4%
CCc1ccccc1NC(=O)CN1CCN(CC(=O)Nc2ccc(-c3ccccc3)cc2)CC1,0%,14,14%,4%
CC(=O)[C@@H]1[C@@H](C)N(Cc2ccccc2)C(=O)N[C@H]1c1cccc(C(F)(F)F)c1,37%,-29,u,u
Cn1c(=O)n(C)c2cc(N3CCOCC3)c(NS(=O)(=O)c3ccc(Br)cc3)cc21,x,-5,x,x
CSCCOC(=O)c1[nH]c2c(c1C)C(=O)CC(c1ccco1)C2 (configuration not stated),3.7µM*,u,u,u
COc1cc(OC)cc(C(=O)NNC(=O)c2ccc3ccccc3n2)c1,u,-75*,u,u
COc1cc(Cl)ccc1NC(=S)N(CCN1CCOCC1)C1CCN(C(C)=O)CC1,u,-101*,4%,11%
Cc1ccc(CN(C(=O)c2ccco2)C(C(=O)NC2CCCC2)c2ccc(N3CCOCC3)cc2)cc1 (configuration not stated),-18%,-11,10µM*,u
COc1ccc(N2CCN(C(=O)CSc3nnnn3-c3ccc4c(c3)OCCO4)CC2)cc1,x,u,u,7.9µM*
CCCCn1c2nc3ccccc3nc2c2c(=O)n(CC(C)C)cnc21,x,-62*,x,-12%
CC/C(=N\NC(=S)Nc1cccc(C)c1)c1ccccc1,u,-22,9.3µM*,-17%
COC(=O)Cn1c(=NC(=O)c2ccc3c(c2)OCCO3)sc2ccccc21,x,-16,x,x
COc1ccccc1CN1C(=O)CN(C2CCCCCC2)C(=O)C1c1ccc(F)cc1 (configuration not stated),10µM*,-10,u,u
CC(C)(O)C#Cc1ccc(C(=O)N2CCN(c3ccc([N+](=O)[O-])cc3)CC2)cc1,u,-85*,-9%,u
SMILES,Pf growth 96h,HCMV antiviral,Pf growth 48h,HCV inh
C[C@H]1[C@H](c2ccccc2)Oc2cccc(NCCc3ccccc3)c2S(=O)(=O)N1Cc1cccc(F)c1,x,-34,x,x
Cc1ccnc(NC(=O)c2cccc(NC(=O)CC3SC(N4CCCCC4)=NC3=O)c2)c1 (configuration not stated),8.3µM*,12,u,-7%
COc1ccc(Br)cc1/C=N/NS(=O)(=O)c1ccccc1,x,-87*,x,x
Cc1cccc(C)c1NC(=O)C1CCCN(S(=O)(=O)c2c(C)noc2/C=C/N(C)C)C1 (configuration not stated),x,1,x,x
Cc1cccc(NC2=Nc3ccccc3N3C2=Nc2c(c(C)nn2-c2ccccc2)C3c2ccc(O)c(O)c2)c1 (configuration not stated),12µM*,-97*,u,u
COc1ccc(C)cc1N(C(=O)c1ccccc1F)c1nc2ccccc2s1,17µM*,1,9.3µM*,u
CCCc1ncc(CN2CCC(C(=O)Nc3cccc(-c4cscn4)c3)CC2)cn1,-19%,-25,-23%,11µM*
COc1ccccc1-c1cc(C(F)(F)F)c(C#N)c(=O)[nH]1,-41%[1.15 µM],-4,-25%,-3%
COc1ccc(C(=O)Nc2ccc3nc(N4CCOCC4)sc3c2)cc1OC,u,88,-8%,u
O=C(Nc1ccc(F)cc1)c1cccnc1NCCc1ccccc1,3.7µM*,-29,u,17%
Cc1ccc(C(=O)NCCSc2ccc(Cl)cc2)cc1[N+](=O)[O-],4.1µM*,-3,13µM*,-16%
Cc1cc(C(=O)NCc2ccccc2C)c2c(C)nn(-c3cccc(F)c3)c2n1,x,-15,x,x
O=c1[nH]c(=S)n(-c2ccc(Cl)cc2)c(O)c1C=Nc1ccc(N2CCOCC2)cc1,u,19,3%,13%
COc1ccccc1CC(=O)NCC1CCCO1 (configuration not stated),16%,13,8%,10%
CCC(C)Nc1nc(N)c([N+](=O)[O-])c(NCc2ccccc2)n1 (configuration not stated),u,-26,u,11µM*
CCC(C)(C)n1nnnc1C(c1ccc(OC)c(OC)c1)N1CCN(c2cccc(OC)c2)CC1 (configuration not stated),41%,u,7.4µM*,8%
CSc1ccc(-c2c(C#N)c(N)nc3c2CCCC3)cc1,2.6µM*,10,9%,13%
Clc1ccccc1Nc1c2c(nc3ncnn13)CCC2,3.3µM*,32,12µM*,u
COc1cccc(CNCc2ccccn2)c1OC,1%,-61*,9%,-7%
CCOC(=O)C1=C(CS(=O)(=O)c2ccc(C(C)(C)C)cc2)NC(=O)NC1c1cccc(OC)c1 (configuration not stated),x,-5,x,x
CC1=C(C(=O)OCc2ccccc2)C(c2ccccc2)NC(=O)N1CCCC(=O)O (configuration not stated),u,14,u,8%
CCc1ccc(-c2nc(CS(=O)CC(=O)NC3CC3)c(C)o2)cc1 (configuration not stated),24%,23,25%,3%
COc1ccc(NC(=O)c2cccc3c(-c4ccc(O)c(OC)c4)coc23)cc1,x,20,x,x
C/C(N)=C(/C#N)C(=O)CSc1nc2cc(Cl)ccc2c(=O)n1-c1ccc(C)cc1,28%,u,21%,7.1µM*
C=CCN(c1nc(C)c(Br)c(OC)n1)S(=O)(=O)c1ccc(C)cc1,u,-17,-13%,1%
Cn1c(=O)c2c(-c3ccccc3)n3c(c2n(C)c1=O)C(c1ccc([N+](=O)[O-])cc1)Nc1ccccc1-3 (configuration not stated),x,-68*,x,x
CCC(=O)N1N=C(c2c(-c3ccccc3)c3cc(Cl)ccc3[nH]c2=O)CC1c1ccco1 (configuration not stated),u,-35,10µM*,u
CCN(CC)c1ccc(NC2CC(=O)N(CCc3ccc(OC)cc3)C2=O)cc1 (configuration not stated),1.9µM*,-3,4.7µM*,1%
CC(C)(O)C#Cc1ccc(C(=O)N2CCN(c3ccccc3)CC2)cc1,u,-18,12%,7%

# Compound activity: PubChem, National Center for Advancing Translational Sciences (NCATS)
